According to PubChem BioAssay (Tox21):
Results filed as inconclusive are left out. Where a call stands in place of a potency, no number is given. Activity calls are given as the source filed them. Unless noted, calls come from the whole dose curve; as a rule, active = well fitted curve in the direction sought with a large enough effect in the repeat runs; inconclusive = weak or mixed curves; inactive = no such curve, though single readings can be large; an effect the other way counts as inactive or inconclusive.

Test system: not listed separately
Assay: qHTS assay for identifying genotoxic compounds that show differential cytotoxicity against isogenic chicken DT40 cell lines with known DNA damage response pathways - Rad54/Ku70 mutant cell line (AID 743015); note: nearly all actives have a fitted effect of over 60% in size; note: potency is the fitted concentration of half-maximal effect
Conditions: DT40 Rad54/Ku70 mutant viability, CellTiter-Glo, 40 h; series mostly up to 66.8 µM
For `C1C2OC2C2C1C1CC2C2OC12` (centres undefined), the Potency was “inactive”.
For `c1ccc2cnncc2c1`, the Potency was “inactive”.
In the case of `Cc1ccccc1Br`, the Potency is reported as “inactive”.
With `Cn1ccc2cc3c(cc21)CCN3C(=O)Nc1cccnc1` the Potency was 26.6 µM (active).
In the case of `c1ccc(CCCc2ccccn2)cc1`, the Potency is reported as “inactive”.
In the case of `CCC(=O)/C=C/c1ccc(OC)cc1`, the Potency is reported as 54.5 µM (active).
For `C=CCSCC1Nc2cc(Cl)c(S(N)(=O)=O)cc2S(=O)(=O)N1` (centres undefined), the Potency was “inactive”.
For `N[C@@H](CS)C(=O)O`, the Potency was “inactive”.
For `C=C(C)C(=O)NCCCN(C)C`, the Potency was “inactive”.
For `C#CC(O)CCCCC` (centres undefined), the Potency was “inactive”.
In the case of `OCCN1C[C@H](O)[C@@H](O)[C@H](O)[C@H]1CO`, the Potency is reported as “inactive”.
For `CCCCCCCCC=O`, the Potency was “inactive”.
In the case of `CC1CCN(CCCC(=O)c2ccc(F)cc2)CC1`, the Potency is reported as 7.5 µM (active).
For `NC(=O)c1ncn([C@@H]2O[C@H](CO)[C@@H](O)[C@H]2O)c1N`, the Potency was “inactive”.
For `O=C1C(CCS(=O)c2ccccc2)C(=O)N(c2ccccc2)N1c1ccccc1` (centres undefined), the Potency was “inactive”.
For `CCCCCCCCCCCCCCCCCCOCC(O)CO` (centres undefined), the Potency was “inactive”.
In the case of `COc1nc(C)nc(N)n1`, the Potency is reported as “inactive”.
In the case of `CCC(C)(C)C1CCC(OC)CC1` (centres undefined), the Potency is reported as “inactive”.
With `CCOC(=O)Cn1c(=O)sc2cccc(Cl)c21` the Potency was “inactive”.
With `CCCCCCCCCCCl` the Potency was “inactive”.
With `CC(C)=CC(=O)O` the Potency was “inactive”.

Test system: not listed separately
Assay: qHTS assay to identify small molecule antagonists of the androgen receptor (AR) signaling pathway - cell viability counter screen (AID 743033; note: nearly all actives have a fitted effect of over 45% in size)
Conditions: AR-bla HEK293 viability, CellTiter-Glo luminescence, 16 h; series mostly up to 58.5 µM
For `CCCCCCCCN(C)CCCCCCCC`, the outcome was “inactive”.
In the case of `Oc1ccc2c(c1)OC[C@@H](N1CCC(O)(c3ccc(F)cc3)CC1)[C@H]2O`, the outcome is reported as “inactive”.
With `C1C2OC2C2C1C1CC2C2OC12` (centres undefined) the outcome was “inactive”.
For `CO[Si](OC)(OC)OC`, the outcome was “inactive”.
With `c1ccc2cnncc2c1` the outcome was “inactive”.
In the case of `CC(C)(C)OC(=O)N1C[C@@H](F)C[C@H]1C(=O)O`, the outcome is reported as “inactive”.
With `C=CCOc1nc(OCC=C)nc(OCC=C)n1` the outcome was “inactive”.
With `Cc1ccccc1Br` the outcome was “inactive”.
For `CCn1cc(C(=O)O)c(=O)c2cc(F)c(N3CCN(C)CC3)cc21`, the outcome was “inactive”.
With `Cn1ccc2cc3c(cc21)CCN3C(=O)Nc1cccnc1` the outcome was “inactive”.
In the case of `c1ccc(CCCc2ccccn2)cc1`, the outcome is reported as “inactive”.
In the case of `CC1=CCC2C(C1)C2(C)C` (centres undefined), the outcome is reported as “inactive”.
With `CCC(=O)/C=C/c1ccc(OC)cc1` the outcome was “inactive”.
With `C=CCSCC1Nc2cc(Cl)c(S(N)(=O)=O)cc2S(=O)(=O)N1` (centres undefined) the outcome was “inactive”.
With `N[C@@H](CS)C(=O)O` the outcome was “inactive”.
For `CCN1CCCC(OC(=O)C(c2ccccc2)c2ccccc2)C1` (centres undefined), the outcome was “inactive”.
In the case of `C=C(C)C(=O)NCCCN(C)C`, the outcome is reported as “inactive”.
For `C#CC(O)CCCCC` (centres undefined), the outcome was “inactive”.
For `OCCN1C[C@H](O)[C@@H](O)[C@H](O)[C@H]1CO`, the outcome was “inactive”.
With `Nc1ccn(C2CO[C@H](CO)O2)c(=O)n1` (some centres undefined) the outcome was “inactive”.
For `CCCCCCCCC=O`, the outcome was “inactive”.
With `CC1CCN(CCCC(=O)c2ccc(F)cc2)CC1` the outcome was “inactive”.
For `CCCCCCCCCCC1CO1` (centres undefined), the outcome was “inactive”.
With `NC(=O)c1ncn([C@@H]2O[C@H](CO)[C@@H](O)[C@H]2O)c1N` the outcome was “inactive”.
In the case of `O=C1C(CCS(=O)c2ccccc2)C(=O)N(c2ccccc2)N1c1ccccc1` (centres undefined), the outcome is reported as “inactive”.
With `CCCCCCCCCCCCCCCCCCOCC(O)CO` (centres undefined) the outcome was “inactive”.
In the case of `NC1CCN(c2cccc(Cl)n2)CC1`, the outcome is reported as “inactive”.
With `COc1nc(C)nc(N)n1` the outcome was “inactive”.
In the case of `CCCOc1ccccc1-c1nc2n[nH]nc2c(=O)[nH]1`, the outcome is reported as “inactive”.
With `CCC(C)(C)C1CCC(OC)CC1` (centres undefined) the outcome was “inactive”.
For `CCOC(=O)Cn1c(=O)sc2cccc(Cl)c21`, the outcome was “inactive”.
In the case of `O=Cc1ccccc1[N+](=O)[O-]`, the outcome is reported as “inactive”.
For `CCCCCCCCCCCl`, the outcome was “inactive”.
In the case of `CC(C)=CC(=O)O`, the outcome is reported as “inactive”.
With `Cc1onc(-c2ccccc2)c1-c1ccc(S(N)(=O)=O)cc1` the outcome was “inactive”.

Molecular target: Androgen receptor (Homo sapiens) (UniProt P10275)
Sequence (P10275 whole entry, looked up): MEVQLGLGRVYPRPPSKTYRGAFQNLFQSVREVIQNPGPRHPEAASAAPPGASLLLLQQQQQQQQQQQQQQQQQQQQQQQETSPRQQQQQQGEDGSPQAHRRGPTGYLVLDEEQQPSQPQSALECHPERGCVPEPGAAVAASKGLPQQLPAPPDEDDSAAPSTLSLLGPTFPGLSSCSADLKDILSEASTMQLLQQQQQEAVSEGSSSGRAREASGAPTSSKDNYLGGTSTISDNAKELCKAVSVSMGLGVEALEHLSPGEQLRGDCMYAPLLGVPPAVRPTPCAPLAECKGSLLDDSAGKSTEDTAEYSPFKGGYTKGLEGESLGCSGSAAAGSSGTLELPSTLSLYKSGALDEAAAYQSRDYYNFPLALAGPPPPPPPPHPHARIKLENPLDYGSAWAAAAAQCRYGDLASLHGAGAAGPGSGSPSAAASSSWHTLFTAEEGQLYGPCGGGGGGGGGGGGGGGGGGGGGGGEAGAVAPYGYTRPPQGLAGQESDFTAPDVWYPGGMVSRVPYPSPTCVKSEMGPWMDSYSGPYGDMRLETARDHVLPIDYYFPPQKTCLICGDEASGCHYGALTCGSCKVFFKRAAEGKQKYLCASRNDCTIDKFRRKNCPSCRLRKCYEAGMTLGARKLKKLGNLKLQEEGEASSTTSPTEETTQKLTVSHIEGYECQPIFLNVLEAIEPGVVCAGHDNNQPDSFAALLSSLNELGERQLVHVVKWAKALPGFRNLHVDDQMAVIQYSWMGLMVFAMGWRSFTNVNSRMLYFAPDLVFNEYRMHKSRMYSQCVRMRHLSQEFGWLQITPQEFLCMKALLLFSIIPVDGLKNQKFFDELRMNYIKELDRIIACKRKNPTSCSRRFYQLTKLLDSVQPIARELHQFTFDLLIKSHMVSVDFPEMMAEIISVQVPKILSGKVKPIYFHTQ
Assay: qHTS assay to identify small molecule antagonists of the androgen receptor (AR) signaling pathway (AID 743035; active = well fitted inhibition curve with a large enough effect in the signal ratio in the repeat runs, not every such curve was filed as active; the % refers to the signal ratio)
Conditions: HEK293 AR-UAS-bla, R1881-stimulated, beta-lactamase FRET, 16 h; series mostly up to 58.5 µM
Method in brief: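 Beta-lactamase FRET read (2 h RT incubation with LiveBLAzer B/G) following 16 h of compound plus R1881 treatment of AR-UAS-bla HEK293 cells, which had been pre-incubated 4 h at 37C.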
With `CCCCCCCCN(C)CCCCCCCC` the Potency was “inactive”.
In the case of `CC1=CCC2C(C1)C2(C)C` (centres undefined), the Potency is reported as “inactive”.
In the case of `OCCN1C[C@H](O)[C@@H](O)[C@H](O)[C@H]1CO`, the Potency is reported as “inactive”.
With `NC1CCN(c2cccc(Cl)n2)CC1` the Potency was “inactive”.

Molecular target: Androgen receptor (Homo sapiens) (UniProt P10275)
Assay: qHTS assay to identify small molecule agonists of the androgen receptor (AR) signaling pathway (AID 743036; active = well fitted activation curve with a large enough effect in the signal ratio in the repeat runs, with a control signal flat, not every such curve was filed as active; the % refers to the signal ratio)
Conditions: HEK293 AR-UAS-bla GripTite, beta-lactamase FRET ratio, 16 h; series mostly up to 62.4 µM
Method in brief: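 Reporter line: GeneBLAzer AR-UAS-bla-GripTite (HEK293). Steps: plate cells, 4 h rest, add compounds, 16 h at 37C, add LiveBLAzer B/G substrate, 2 h at RT, read fluorescence.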
In the case of `CC1=CCC2C(C1)C2(C)C` (centres undefined), the outcome is reported as “inactive”.
In the case of `OCCN1C[C@H](O)[C@@H](O)[C@H](O)[C@H]1CO`, the outcome is reported as “inactive”.
In the case of `NC1CCN(c2cccc(Cl)n2)CC1`, the outcome is reported as “inactive”.

Molecular target: Androgen receptor (Homo sapiens) (UniProt P10275)
Assay: qHTS assay to identify small molecule agonists of the androgen receptor (AR) signaling pathway using the MDA cell line (AID 743040; note: nearly all actives have a fitted effect of over 20% in size)
Conditions: MDA-kb2 AR-luc cells, MMTV luciferase, 16 h; series mostly up to 70.3 µM
Method in brief: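 Cells plated, 5 h at 37C/0% CO2; compound or DMSO pinned; 16 h at 37C; ONE-Glo added; luminescence measured after 30 min at room temperature. Reporter line: MDA-kb2 with MMTV-luciferase responsive to AR and GR.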
With `CCCCCCCCN(C)CCCCCCCC` the Potency was “inactive”.
In the case of `CC1=CCC2C(C1)C2(C)C` (centres undefined), the Potency is reported as “inactive”.
In the case of `OCCN1C[C@H](O)[C@@H](O)[C@H](O)[C@H]1CO`, the Potency is reported as “inactive”.
In the case of `NC1CCN(c2cccc(Cl)n2)CC1`, the Potency is reported as “inactive”.

Test system: not listed separately
Assay: qHTS assay to identify small molecule antagonists of the androgen receptor (AR) signaling pathway using the MDA cell line - cell viability counter screen (AID 743041; note: nearly all actives have a fitted effect of over 45% in size)
Conditions: MDA-kb2 viability, CellTiter-Fluor, 16 h, cells co-treated with R1881 androgen agonist; series mostly up to 70.3 µM
Method in brief: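 Cells were plated at 3,000 per well and left 5 h. Compounds in DMSO were then pinned in, followed by R1881. After 16 h at 37C, CellTiter-Fluor fluorescence gave viability.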
For `Oc1ccc2c(c1)OC[C@@H](N1CCC(O)(c3ccc(F)cc3)CC1)[C@H]2O`, the Potency was “inactive”.
For `C1C2OC2C2C1C1CC2C2OC12` (centres undefined), the Potency was “inactive”.
With `c1ccc2cnncc2c1` the Potency was “inactive”.
In the case of `CC(C)(C)OC(=O)N1C[C@@H](F)C[C@H]1C(=O)O`, the Potency is reported as “inactive”.
For `Cc1ccccc1Br`, the Potency was “inactive”.
With `CCn1cc(C(=O)O)c(=O)c2cc(F)c(N3CCN(C)CC3)cc21` the Potency was “inactive”.
In the case of `Cn1ccc2cc3c(cc21)CCN3C(=O)Nc1cccnc1`, the Potency is reported as “inactive”.
For `CC(CCO)CCCC(C)(C)O` (centres undefined), the Potency was “inactive”.
For `c1ccc(CCCc2ccccn2)cc1`, the Potency was “inactive”.
For `CC1=CCC2C(C1)C2(C)C` (centres undefined), the Potency was “inactive”.
With `CCC(=O)/C=C/c1ccc(OC)cc1` the Potency was “inactive”.
In the case of `C=CCSCC1Nc2cc(Cl)c(S(N)(=O)=O)cc2S(=O)(=O)N1` (centres undefined), the Potency is reported as “inactive”.
With `N[C@@H](CS)C(=O)O` the Potency was “inactive”.
With `CCN1CCCC(OC(=O)C(c2ccccc2)c2ccccc2)C1` (centres undefined) the Potency was “inactive”.
With `C=C(C)C(=O)NCCCN(C)C` the Potency was “inactive”.
With `C#CC(O)CCCCC` (centres undefined) the Potency was “inactive”.
With `OCCN1C[C@H](O)[C@@H](O)[C@H](O)[C@H]1CO` the Potency was “inactive”.
In the case of `Nc1ccn(C2CO[C@H](CO)O2)c(=O)n1` (some centres undefined), the Potency is reported as “inactive”.
In the case of `CCCCCCCCCCC1CO1` (centres undefined), the Potency is reported as “inactive”.
With `NC(=O)c1ncn([C@@H]2O[C@H](CO)[C@@H](O)[C@H]2O)c1N` the Potency was “inactive”.
In the case of `O=C1C(CCS(=O)c2ccccc2)C(=O)N(c2ccccc2)N1c1ccccc1` (centres undefined), the Potency is reported as “inactive”.
In the case of `CCCCCCCCCCCCCCCCCCOCC(O)CO` (centres undefined), the Potency is reported as “inactive”.
With `NC1CCN(c2cccc(Cl)n2)CC1` the Potency was “inactive”.
For `COc1nc(C)nc(N)n1`, the Potency was “inactive”.
With `CCCOc1ccccc1-c1nc2n[nH]nc2c(=O)[nH]1` the Potency was “inactive”.
For `O=Cc1ccccc1[N+](=O)[O-]`, the Potency was “inactive”.
In the case of `Cc1onc(-c2ccccc2)c1-c1ccc(S(N)(=O)=O)cc1`, the Potency is reported as “inactive”.
